# From PubChem BioAssay (Tox21)
# Results filed as inconclusive are left out. Activity calls are given as the source filed them. Calls follow the shape of the dose curve; as a rule, active = well fitted activation curve with a large enough effect in the signal ratio in the repeat runs (not every such curve was filed as active); inconclusive = weak or mixed curves, or effect the other way; inactive = no such curve, though single readings can be large or run the other way; the % refers to the signal ratio.
# Target: Peroxisome proliferator-activated receptor gamma (Homo sapiens) (UniProt P37231)
# Assay: qHTS assay to identify small molecule agonists of the peroxisome proliferator-activated receptor gamma (PPARg) signaling pathway (AID 743094)
# Settings: HEK293H PPARg-UAS-bla, beta-lactamase FRET ratio, 17 h; series mostly up to 57 µM; activation: at the top concentration
# Excerpt: U.S. Tox21 Program National Center for Advancing Translational Sciences [NCATS] NIH Chemical Genomics Center [NCGC] U.S. Environmental Protection Agency [EPA] National Institutes of Environmental Health Sciences [NIEHS] National Toxicology Program [NTP] U.S. Food and Drug Administration [FDA] Tox21 Assay Overview: The peroxisome proliferator-activated receptors (PPARs) are lipid-activated transcription factors of the nuclear receptor superfamily with three distinct subtypes namely PPAR alpha, PPAR delta (also called PPAR beta) and PPAR gamma (PPARg). All these subtypes heterodimerize with Retinoid X receptor (RXR) and these heterodimers regulate transcription of various genes. PPAR-gamma receptor (glitazone receptor) is involved in the regulation of glucose and lipid metabolism. To identify the compounds that activate PPAR-gamma signaling, GeneBLAzer PPAR gamma UAS-bla HEK293H cell line (Invitrogen, Carlsbad, CA, USA) containing a beta-lactamase reporter gene under control of the control of an upstream activator sequence (UAS) stably integrated into HEK293H cells was used to screen Tox21 compound library.
# Tox21 Assay Protocol Summary: PPARg-bla cells were dispensed at 3000 cells/6uL/well in 1536-well black wall/clear bottom plates using a Multidrop Combi (Thermo Fisher Scientific, Waltham, MA) dispenser. After the assay plates were incubated at 37C and 5% CO2 for 5 h, 23 nL of compounds dissolved in DMSO, positive controls or DMSO only was transferred to the assay plate by a Pintool station (Kalypsys, San Diego, CA). The assay plates were incubated at 37C for 17 h. After 1 uL of LiveBLAzerTM B/G FRET substrate was added using a Bioraptr Flying Reagent Dispenser (FRD) workstation (Beckman Coulter, Indianapolis, IN, USA), the plates were incubated at room temperature for 1 h, and fluorescence intensity was measured by an Envision plate reader (PerkinElmer, Shelton, CT).
# % is scaled to controls: 0 for no effect and ±100 for the full control effect.
# Peroxisome proliferator-activated receptor gamma (Homo sapiens), sequence (P37231 whole entry, looked up): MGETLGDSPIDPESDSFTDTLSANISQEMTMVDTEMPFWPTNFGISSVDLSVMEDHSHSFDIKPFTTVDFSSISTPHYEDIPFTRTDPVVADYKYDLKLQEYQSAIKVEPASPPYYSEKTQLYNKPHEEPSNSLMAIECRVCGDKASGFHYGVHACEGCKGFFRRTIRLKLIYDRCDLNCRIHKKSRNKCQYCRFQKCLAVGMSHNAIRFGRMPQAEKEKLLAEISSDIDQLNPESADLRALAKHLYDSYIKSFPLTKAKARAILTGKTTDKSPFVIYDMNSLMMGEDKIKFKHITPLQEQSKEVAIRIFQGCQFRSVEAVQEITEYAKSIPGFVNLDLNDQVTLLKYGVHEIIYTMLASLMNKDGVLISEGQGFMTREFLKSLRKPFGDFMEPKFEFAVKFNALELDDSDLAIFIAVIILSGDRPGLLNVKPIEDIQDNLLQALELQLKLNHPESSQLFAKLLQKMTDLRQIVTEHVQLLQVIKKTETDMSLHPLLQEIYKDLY
row,Compound,activation
1,Cc1c[nH]c(=S)[nH]c1=O,-7.99% (inactive)
2,CC/C=C\CCOC(=O)CCCCC,-2.1% (inactive)
3,O=[N+]([O-])c1nccn1CO[C@@H](CO)[C@H](O)CO,-0.248% (inactive)
4,O=C1C=CC(=O)O1,-1.79% [at 78.9 µM] (inactive)
5,CCCCCCCCc1ccc(S(=O)(=O)O)cc1,-4.8% (inactive)
6,CCN1CC(CCN2CCOCC2)C(c2ccccc2)(c2ccccc2)C1=O (stereo not given),0.0797% (inactive)
7,CCN(CC)CCNC(=O)COc1ccc(Cl)cc1,-9.73% (inactive)
8,CCCCCCOc1ccc(N)cc1,-8.03% (inactive)
9,CC/C=C\CCOC(=O)C(C)C,-4.73% (inactive)
10,CC1(C)O[C@@H]2C[C@H]3[C@@H]4CCC5=CC(=O)CC[C@]5(C)[C@@]4(F)[C@@H](O)C[C@]3(C)[C@]2(C(=O)CCl)O1,0.763% [at 26.2 µM] (inactive)
11,CCCOCCC,-0.124% (inactive)
12,O=C1CCC(C2CCCCC2)CC1,-8.73% (inactive)
13,COc1cc(N)c(Cl)cc1C(=O)NC1CCN(Cc2ccccc2)CC1,-0.591% [at 26.2 µM] (inactive)
14,Nc1ccc(Oc2ccc(N)c(N)c2)cc1,2.8% (inactive)
15,COc1cc(C)ccc1C(C)C,0.295% (inactive)
16,CCN(CCCc1ccccc1)CCCc1ccccc1,-4.42% [at 26.2 µM] (inactive)
17,CCCCCCCOC(=O)CCC,-3.18% (inactive)
18,CC(C)c1ccccc1,-7.97% [at 78.9 µM] (inactive)
19,C[C@]12C(=O)OC(=O)[C@H]1[C@H]1C=C[C@@H]2C1,-2.05% [at 78.9 µM] (inactive)
20,CC(=O)Nc1ccc(C)c(Cl)c1,-0.997% (inactive)

row,Compound,activation
1,CCOc1ccc2nc(N)sc2c1,5.31% (inactive)
2,CC(=O)N[C@@H](CC(C)C)C(=O)O,-1.18% (inactive)
3,COc1ccc2nc(NC(=O)Nc3ccccc3)sc2c1,1.62% (inactive)
4,C[C@@H](N)C(=O)O,1.52% (inactive)
5,O=c1[nH]cnc2c1ncn2[C@@H]1O[C@H](CO)[C@@H](O)[C@H]1O,1.3% (inactive)
6,CN1CCN(c2c(F)cc3c(=O)c(C(=O)O)cn(CCF)c3c2F)CC1,2.3% (inactive)
7,O=C(C(Cl)Cl)N1CCOC12CCCCC2,-2.24% (inactive)
8,c1ccc(CN(CC2=NCCN2)c2ccccc2)cc1,-6.89% (inactive)
9,O=C(Cl)c1cccc([N+](=O)[O-])c1,0.792% (inactive)
10,C=CC1CO1 (stereo not given),-1.74% [at 78.9 µM] (inactive)
11,CCCCCCCCCC/C=C/C#N,-0.512% (inactive)
12,COC(=O)C(C)O (stereo not given),2.15% [at 78.9 µM] (inactive)
13,Cc1ccsc1C(=CCCN1CCC[C@@H](C(=O)O)C1)c1sccc1C,1.31% (inactive)
14,CC1=CC(=O)CC(C)(C)C1=O,0.69% [at 78.9 µM] (inactive)
15,CC(C)=CCC[C@](C)(O)[C@@H]1CC=C(C)CC1,0.834% (inactive)
16,CC1=NN(c2cc(Cl)c(S(=O)(=O)O)cc2Cl)C(=O)C1N=Nc1ccc(S(=O)(=O)O)cc1 (stereo not given),1.46% (inactive)
17,CCCCNC(=S)NCCCC,-2.29% (inactive)
18,Cn1cnc2c(F)c(Nc3ccc(Br)cc3Cl)c(C(=O)NOCCO)cc21,1.75% (inactive)
19,C[C@]12CCC(=O)C=C1CC[C@@H]1[C@@H]2CC[C@@]2(C)[C@H]1CC[C@]2(O)C(=O)CO,0.27% (inactive)
20,CCCCOc1cc(C(=O)NCCN(CC)CC)c2ccccc2n1,-10.6% [at 26.2 µM] (inactive)
